Hit rate of the full screen: of about 69,000 compounds, about 8,600 (12%) showed an effect of 50% or more. This is one part of a sample in which strong results are shown more often than they occur.
Tested on: Plasmodium berghei
Assay: Screen against P. berghei liver stage (PbLuc), transformed with Luciferase, at 10uM
Assay type: functional, HepG2
Conditions: tested at 10 uM

Question: For Cc1cc(NCCC(=O)NC(C)C)nc(-c2ccncc2)n1, which INHIBITION is on record?
Answer: -2.43%

Question: CN1CCN(S(=O)(=O)c2ccc(C(=O)N3CC[C@@H](O)C3)cc2)CC1=O was tested. Which INHIBITION did it give?
Answer: 1.41%

Question: Which INHIBITION does the source give for CCN(CC)Cc1cc(C(=O)N2CCC3(CC2)NCCNC3=O)c(C)o1 here?
Answer: 12.4%

Question: With COCCOC1CCN(C(=O)NCc2cc(C)oc2C)CC1 as the compound, how does the INHIBITION read?
Answer: 53.7%

Question: Cc1ccc(CN2CCc3onc(C(=O)Nc4cccnc4)c3C2)o1 was tested. Which INHIBITION did it give?
Answer: -12.2%

Question: How did the INHIBITION turn out when CN(Cc1cn(CC2CCNCC2)nn1)CC1CCCCO1 (configuration not stated) was run?
Answer: -1.04%

Question: Cc1nc(C)n(CC2CCCN2Cc2nc(-c3ccoc3)no2)n1 (configuration not stated) was tested. Which INHIBITION did it give?
Answer: 7.925%

Question: c1cnc2c(C3CCN(Cc4ccsc4)CC3)n[nH]c2n1 was tested. Which INHIBITION did it give?
Answer: 64.8%

Question: COc1ccccc1CNC(=O)CS(=O)(=O)Cc1ccccc1 was tested. Which INHIBITION did it give?
Answer: 29.8%

Question: With Cc1cccc(NC(=O)[C@@H]2CCCN2CC(=O)Nc2ccccc2)n1 as the compound, how does the INHIBITION read?
Answer: 76.5%

Question: Which INHIBITION does the source give for CCc1noc(CNCC2CCCN2c2cccnn2)n1 (configuration not stated) here?
Answer: 19.5%

Question: Which INHIBITION does the source give for Cc1ccc2c(c1)cc(CN1CC[C@](C)(O)[C@H](C)C1)n2C here?
Answer: 42.1%

Question: COC(=O)c1ccccc1NC(=O)c1c(C)cn(C)c1CC(=O)O was tested. Which INHIBITION did it give?
Answer: 19.2%

Question: With Cc1ccc(Nc2nccc(C3CCN(C(=O)CO)C3)n2)nc1 (configuration not stated) as the compound, how does the INHIBITION read?
Answer: 40.6%

Question: How did the INHIBITION turn out when COCCC(=O)NCCn1nc(C2CCNC2)c2cccnc21 (configuration not stated) was run?
Answer: 5.11%

Question: How did the INHIBITION turn out when CN1CCN(c2ccc(F)cc2NC(=O)NCCn2ccnc2)CC1 was run?
Answer: 37.9%

Question: Cc1noc(CN2CCOC(CN(C)C)C2)n1 (configuration not stated) was tested. Which INHIBITION did it give?
Answer: 31.9%

Question: For COC(=O)C(C)NCc1ccc2[nH]c(C)c(C)c2c1 (configuration not stated), which INHIBITION is on record?
Answer: 46.4%

Question: How did the INHIBITION turn out when CC(C)=CCC1(CO)CCCN(S(C)(=O)=O)C1 (configuration not stated) was run?
Answer: 28.7%

Question: Cc1ccnc(CC(C)N(C)c2cc(CCN)nc(C)n2)c1 (configuration not stated) was tested. Which INHIBITION did it give?
Answer: 45.2%

Question: Which INHIBITION does the source give for CC(=O)Nn1c(C)cc(CN2CCC(C(=O)N3CCCC3)CC2)c1C here?
Answer: 52.8%

Question: How did the INHIBITION turn out when COc1ccc(CN(Cc2ccco2)Cc2[nH]cnc2C)c(OC)c1 was run?
Answer: 20.6%

Question: Which INHIBITION does the source give for Cc1n[nH]c(C)c1-c1c(C#N)c(N)nc2c1CCc1[nH]ccc1-2 here?
Answer: 39.7%

Question: With c1csc(CN2CCn3c(Cn4cncn4)cnc3C2)n1 as the compound, how does the INHIBITION read?
Answer: 45.5%

Question: Which INHIBITION does the source give for CCS(=O)(=O)N1C[C@@H](O)[C@H](N2CCc3ccccc3C2)C1 here?
Answer: 9.98%

Question: Which INHIBITION does the source give for CCOCC(=O)N1CCc2c(CN(C)C)nn(C(C)C)c2C1 here?
Answer: 23.1%

Question: How did the INHIBITION turn out when O=C1CCOC[C@]2(CN(Cc3ccccc3)C[C@H]2c2ccccc2)N1 was run?
Answer: 37.1%

Question: Cc1nc(C)c(CNCC2(COc3cccnc3)C[C@@H](O)[C@@H](O)C2)s1 (some centres not stated) was tested. Which INHIBITION did it give?
Answer: 33.6%

Question: Which INHIBITION does the source give for CSc1nc(C)cc(N2CCC(c3ncc[nH]3)CC2)n1 here?
Answer: 44.6%

Question: For CCS(=O)(=O)N1Cc2nccn2CC(Cn2cncn2)C1 (configuration not stated), which INHIBITION is on record?
Answer: 20.6%

Question: For Cc1nc(-c2ccco2)ccc1C(=O)NCCN1CCN(C)CC1, which INHIBITION is on record?
Answer: 23.5%

Question: With CS(=O)(=O)N1CCN(Cc2cccs2)CC(C(N)=O)C1 (configuration not stated) as the compound, how does the INHIBITION read?
Answer: 8.72%

Question: Cc1nc(N(C)CCCc2nccn2C)c2nc(C)oc2n1 was tested. Which INHIBITION did it give?
Answer: -26.7%

Question: How did the INHIBITION turn out when Cn1ccnc1CN1CCC2(CC1)CN(c1ccccc1)C(=O)CO2 was run?
Answer: -4.88%

Question: For Nc1nccc(C2CCCN2CCc2ccccc2)n1 (configuration not stated), which INHIBITION is on record?
Answer: 37.8%

Question: Cc1noc(C)c1CN1CCc2ncnc(-c3ccccc3)c2CC1 was tested. Which INHIBITION did it give?
Answer: 53%

Question: CC(=O)N1CCC(c2ccnc(Nc3cnccn3)n2)C1 (configuration not stated) was tested. Which INHIBITION did it give?
Answer: 50.6%

Question: For COCCC(=O)N1CC[C@H]2O[C@@H](C)C[C@H]2C1, which INHIBITION is on record?
Answer: 64.9%

Question: How did the INHIBITION turn out when CN(Cc1ccncc1)C1CCC[C@@H]2CN(c3ncccn3)C[C@H]12 (some centres not stated) was run?
Answer: -22.7%

Question: Which INHIBITION does the source give for CCNC(=O)N1CCc2ccc(NC(=O)NCCOCC)cc21 here?
Answer: -26.8%

Question: How did the INHIBITION turn out when COCCN(C)C[C@@H]1CN(C(=O)c2ccc(O)c(Cl)c2)C[C@@H]1CO was run?
Answer: 46.1%

Question: How did the INHIBITION turn out when CC(C)c1nc(C2CCCN2Cc2cc(=O)n(C)c(=O)n2C)no1 (configuration not stated) was run?
Answer: 33.8%

Question: For Cc1cc(C(=O)Nc2ccn(CCCN3CCCC3)n2)no1, which INHIBITION is on record?
Answer: 38.4%

Question: Which INHIBITION does the source give for O=S(=O)(c1cncc(F)c1)N1CCC2(CCCCC2)C1 here?
Answer: 19.3%

Question: Which INHIBITION does the source give for CNS(=O)(=O)c1ccc(CN2CCN3CCNC(=O)C3C2)cc1 (configuration not stated) here?
Answer: 49.9%

Question: CN(CC(=O)NC(C)(C)C)Cc1cccc2c1OCCO2 was tested. Which INHIBITION did it give?
Answer: 65%

Question: Which INHIBITION does the source give for O=C(NC(c1ccc(Cl)cc1)C(F)(F)F)c1nc(=O)[nH][nH]1 (configuration not stated) here?
Answer: 66.8%

Question: O=C1NC(=O)c2c3c(nc(O)c21)CCCC3 was tested. Which INHIBITION did it give?
Answer: 29.3%

Question: Which INHIBITION does the source give for CC1c2ncc(CNC(=O)C3CC3)n2CCN1Cc1nccs1 (configuration not stated) here?
Answer: -4.32%

Question: With Cc1ccc(NC2CCN(C(=O)c3ccc(F)cc3Cl)CC2)nn1 as the compound, how does the INHIBITION read?
Answer: 56.4%

Question: CC1N(c2cnn(C)c2)C(=O)COC12CCN(Cc1ccco1)CC2 (configuration not stated) was tested. Which INHIBITION did it give?
Answer: 16.6%

Question: How did the INHIBITION turn out when CSc1nc(N)cc(N2C[C@H]3CC[C@@H](C2)N(CC2CC2)C3=O)n1 was run?
Answer: -65%
